Experimental data taken from PubChem BioAssay AID2315 (National Center for Advancing Translational Sciences (NCATS), 2010).
Among all 290,000 compounds or so, about 27,000 (9.3%) were called active. The full list was thinned out, with actives kept by preference. Unmarked numbers belong to inactive results. Cut-off read from the data, not from the text of the source: active = inhibition mostly above about 28% (no sharp cut-off); inactive = mostly below about 43%.

assay: A qHTS for Small Molecule Inhibitors of Shiga Toxin; conditions: Vero cells, Shiga toxin protein synthesis inhibition reporter; at 38.7 µM, stronger effect = higher value; note: 0% is about no effect

Compound	inhibition
O=C(O)C1CC=CC2CCN(C3CCCCC3)C(=O)C21 (stereo unspecified)	-9.66%
CC(C)n1c(COc2ccccc2)nc2ccccc21	-5.6%
COC(=O)[C@@H](Cc1ccccc1)NC(=O)NCCc1ccccc1	15.6%
O=C(NCCSc1ccccc1)c1ccco1	80.2% (active)
O=C(CN(Cc1ccc(Br)cc1)S(=O)(=O)c1ccccc1)NCc1ccncc1	-14.3%
COC(=O)N/N=C/c1cn(CCCOc2ccc(C)cc2)c2ccccc12	37.2% (active)
CCc1ccc2nc(N(CCCN(C)C)C(=O)c3ccc4c(c3)OCCO4)sc2c1	-6.1%
CCSc1nnc(NC(=O)c2ccc(C)cc2)s1	71.3% (active)
COC(=O)CN1C(=O)[C@H]2[C@@H](C3CC3)N3C(=O)CN(Cc4ccc(-c5ccccc5)cc4)C(=O)[C@@]3(Cc3ccccc3)[C@H]2C1=O	9.74%
COC(=O)c1cc2c(N)c(C(=O)c3ccc(Cl)cc3)sc2nc1C(OC)OC	-1.42%
COc1cc(OC)cc(C(=O)Nc2ccc(-c3nc4ccccc4o3)c(O)c2)c1	35.4%
COc1ccccc1C(=O)Nc1cccc(C(=O)N2CCOCC2)c1	-11.1%
Cc1ccc(CNC(=O)Cn2cnc(S(=O)(=O)N3CCCCC3)c2)o1	0.422%
Cc1c(N=Nc2ccc(N(C)C)cc2)c(=O)n(-c2ccccc2)n1C	55.4% (active)
O=S(=O)(NC1CC1)c1ccc(F)c(F)c1	20.3%
Oc1ccccc1N1CCN(C(=S)NCc2ccccc2)CC1	76.8% (active)
C/C(=N/NC(=O)c1cc(Cl)ccc1O)C12CC3CC(CC(C3)C1)C2	25.6%
COc1ccc(-c2nn(-c3ccccc3)cc2/C=N/Nc2ccccn2)cc1OC	24.4% (active)
Cc1ccc(Nc2nc(N3CCOCC3)nc(N3CCOCC3)n2)cc1Cl	5.42%
COc1ccc(-n2cc(-c3ccccc3)c3c(=S)nc[nH]c32)cc1	-14.3%
Cc1cccc(-n2c(O)c(C=Nc3ccccc3N)c(=O)[nH]c2=O)c1	57% (active)
O=C(c1c(F)cccc1Cl)N1CCN(S(=O)(=O)c2ccc3c(c2)OCCCO3)CC1	-6.3%
CCn1c(SCC(=O)N/N=C/c2ccncc2)nc2ccccc21	-2.17%
C/C(=N\NC(=O)Cc1ccccc1[N+](=O)[O-])c1cccnc1	-10.2%

Compound	inhibition
COc1ccc(-c2nonc2NC(=O)c2oc3ccc(F)cc3c2C)cc1OC	-3.6%
Cc1cc(C(=O)NNC(=S)NC(C)c2ccccc2)cs1 (stereo unspecified)	8.77%
CCOc1cc(/C=C/c2nc3ccccc3c(=O)[nH]2)cc(Br)c1OC	31.4%
Cc1cc(C)n(CC(O)COc2ccc(C(C)(C)C)cc2)n1 (stereo unspecified)	-1.13%
O=C(COC(=O)c1ccc(F)cc1)NCCCc1ccccc1	-1.67%
CCOc1ccccc1-c1cc(C(=O)N/N=C(\C)c2cccnc2)c2ccccc2n1	-30.4%
O=C(NCCCN1CCCCC1)C1CCCN(c2ncnc3c2nc2n3CCCCC2)C1 (stereo unspecified)	4.24%
Nc1scc(-c2ccncc2)c1Cl	64.7% (active)
O=C(Nc1ccccc1-c1ccccc1)c1ccccc1[N+](=O)[O-]	2.33%
O=C(NCc1ccco1)c1cc2sccc2n1Cc1ccc(F)cc1	59.6%
COc1ccc(C(=O)Nc2ccnn2C2CCN(Cc3ccncc3)CC2)cc1	-4.63%
Cc1cccc(C)c1NC(=S)N1CCCCCC1	-6.49%
Cc1cc(O)c(C2(O)C(=O)Nc3ccccc32)cc1C (stereo unspecified)	-0.279%
COc1ccccc1C(=O)COC(=O)CNS(=O)(=O)c1ccc(NC(C)=O)cc1	-27.5%
COc1ccc(-c2nc3cc([N+](=O)[O-])ccc3o2)cc1OC	27.9%
COCCNC(=O)c1ccc2nc(Cc3ccc(OC)c(OC)c3)oc2c1	30.7% (active)
O=C(N/N=C/c1ccccn1)c1cccc(NC(=O)c2ccc(Cl)cc2)c1	24.3%
Cc1ccccc1NC(=O)CN1C(=O)N/C(=C\c2cccn2-c2cccc(C(=O)O)c2)C1=O	-13.8%
CC(Cc1cccs1)NC(=O)NC1CCCCC1 (stereo unspecified)	35.2%
CN=C1C=C/C(=N/N=c2\ccn(O)cc2C)C=C1C	20.1% (active)
Cn1c(CCc2ccccc2)nnc1SCC(N)=O	-2.98%
Cc1ccc(NC(=O)CN(C)C(=O)COC(=O)C(C)(C)Oc2ccc(Cl)cc2)cc1	-9.8%
CC(C)CCN(C(=O)c1csnn1)C(C(=O)NC1CCCC1)c1ccccc1 (stereo unspecified)	-3.8%
CCCN1C2=C(C(=O)CCC2)C(c2ccc(O)c(Br)c2)C2=C1CCCC2=O	6.12%

Compound	inhibition
OCCNCCCCOc1ccccc1F	-2.38%
O=C(Nc1ccc2c(c1)OCCO2)C(c1ccc(F)cc1)N1CCCCC1 (stereo unspecified)	5.25%
COc1ccc(NC(=S)N2CCc3cc(OC)c(OC)cc3C2)cc1	11.3%
Cc1ccc(-c2csc(-c3cc(C)on3)n2)cc1	43% (active)
CC(NCc1cccs1)C(=O)Nc1cc(Cl)cc(Cl)c1 (stereo unspecified)	24.3%
CCCNC(=O)C(=O)Nc1cc2c3c(c1)CCC(=O)N3CCC2	5.83%
S=C(NCCC1=CCCCC1)Nc1ccccc1	72.2% (active)
Cc1nc(NC(=O)c2ccc3c(c2)OCCO3)ccc1Br	90.6% (active)
CCOc1cc(-c2cc(-c3ccc(NC(C)=O)cc3)nc(N)c2C#N)ccc1O	-1.91%
COc1ccc(-c2nc3c(c(SCC(=O)Nc4ccc(C(=O)O)cc4)n2)Cc2ccccc2O3)cc1	18.2%
Cc1ccccc1C(=O)Nc1ccccc1NC(=O)c1ccccc1C	-1.64%
CCOc1ccc2cc(C#N)c(SCC(=O)OC)nc2c1	135% (active)
COC(=O)c1cc(CNC(=O)CC(C)c2ccccc2)ccc1OC (stereo unspecified)	-4.17%
O=C(Cn1cnc([N+](=O)[O-])n1)NCCc1ccccc1	17.3% (active)
Cc1oc2c(C)c3oc(=O)c(CC(=O)N[C@@H](CC(C)C)C(=O)N[C@@H](Cc4ccccc4)C(=O)O)c(C)c3cc2c1C	-6.95%
O=C(N/N=C/c1cc([N+](=O)[O-])ccc1O)/C(=C\c1cccs1)NC(=O)c1ccccc1	-4.29%
COc1cccc(NC(=O)NCCN2CCCCC2)c1	17.6%
CC(C)(C)OC(=O)NC(Cc1ccccc1)C(=O)NC(CSC1CCCCO1)C(=O)NN (stereo unspecified)	-14.3%
COC(=O)C1(C)NC(c2ccccc2OC)C2C(=O)N(c3ccccc3)C(=O)C21 (stereo unspecified)	-11.2%
N/C(=N\OC(=O)Cc1ccccc1[N+](=O)[O-])c1ccc(Br)cc1	49%
COc1cccc(N(C(=O)C2COc3ccccc3O2)C(C(=O)NC2CCCCC2)c2ccc(O)cc2)c1 (stereo unspecified)	-2.98%
Cc1ccc2[nH]cc(CCCN3C(=O)c4ccccc4C3=O)c2c1	1.09%
Cc1cccc(N(C(=O)c2csnn2)C(C(=O)NCc2ccccc2)c2ccncc2)c1 (stereo unspecified)	-9.04%
COc1ccc(C(=O)Nc2ccc(NC(=O)C(C)C)nc2)cc1	22.3%

Compound	inhibition
O=C(/C=C/c1ccc(OCc2c(F)cccc2Cl)cc1)N1CCOCC1	54.8%
CC1=CC2=NC(=O)/C(=C/c3coc4ccccc4c3=O)C(=N)N2O1	11.7%
Cc1nn(-c2ccccc2)c(C)c1NC(=O)CCl	16.7%
Cc1c(CCC(=O)O)c(=O)oc2cc3occ(-c4ccccc4)c3cc12	-11.6%
Oc1ccc(/C=N/NC2=NCCCCC2)c(O)c1	97.5% (active)
COc1ccc2[nH]c(C(=O)N3CCN(C)CC3)c(C)c2c1	-9.68%
O=C1CSc2ccc(S(=O)(=O)NCc3ccccc3)cc2N1	-7.81%
COc1ccc(C(=O)NCCCN2CCOCC2)cc1Br	-13.5%
O=C1/C(=C/c2ccc3c(c2)OCO3)Oc2cc(OCC(=O)N3CC(O)C[C@H]3C(=O)O)ccc21 (stereo partly specified)	-3%
COC(=O)COc1ccc2c(c1C)O/C(=C\c1ccco1)C2=O	15%
COc1ccccc1C(=O)Nc1ccnn1C1CCN(Cc2cnn(C)c2)CC1	14.1%
Cc1cc(S(=O)(=O)NCC(C)C)ccc1OCC(=O)NC1CC1	-1.92%
O=S(=O)(Nc1ccccc1Cl)c1cccc2nsnc12	-3.15%
CCCNC(=O)CCc1c(C)nc2c(c(C)nn2-c2ccccc2)c1C	-16.2%
C=CCN(CC=C)S(=O)(=O)c1ccc(C(=O)Nc2sc3c(c2C(N)=O)CCCCC3)cc1	-0.928%
Cc1cccc(C(=O)Nc2ccc(CC(=O)O)cc2)c1	18.5%
CC[C@H](C)[C@H](NC(=O)[C@H](Cc1ccc(O)cc1)NC(=O)[C@@H](NC(=O)[C@H](CCCN=C(N)N)NC(=O)[C@@H](N)CC(=O)O)C(C)C)C(=O)N[C@@H](Cc1cnc[nH]1)C(=O)N1CCC[C@H]1C(=O)N[C@@H](Cc1ccccc1)C(=O)O	15%
O=C(CN1CCN(S(=O)(=O)c2ccc(Cl)s2)CC1)NCc1ccc(Cl)cc1	34.8% (active)
CCCCOC(=O)c1[nH]c(C)c(C(=O)OC)c1C	94.4% (active)
O=C(NCc1ccccn1)c1ccc2nc(-c3ccco3)c(-c3ccco3)nc2c1	5.29%
CC1CCC(NC(=O)c2ccc(N3CCCC3=O)cc2)CC1 (stereo unspecified)	56.6% (active)
COCCNC(=S)c1ccc(OC)cc1	13%
Cc1cccc(NC(=O)C(C)SCc2ccccc2)c1 (stereo unspecified)	30.2%
COc1ccc([N+](=O)[O-])cc1C1NN=C(c2cccc3ccccc23)S1 (stereo unspecified)	-12.5%
